In PubChem BioAssay AID504327 (National Center for Advancing Translational Sciences (NCATS), 2011):
“And” between values parts separate entries of the source, which are not always exact repeats. Identical values can stand only once. Out of some 390,000 compounds screened, about 820 (0.21%) were called active. Inconclusive results (about 3%) are left out. Calls come from the whole dose curve; as a rule, active = well fitted inhibition curve with a large enough effect; inconclusive = small, poorly fitted or top-dose-only effect, or another doubt; inactive = no such curve, though single readings can be large or run the other way. This excerpt belongs to a sample that is enriched for actives. Where a structure was tested more than once in an assay, its records may differ in their call.

molecular target: Histone acetyltransferase KAT2A (Homo sapiens) (UniProt Q92830); assay: qHTS Assay for Inhibitors of GCN5L2; conditions: GCN5L2 HAT assay, ThioGlo1 CoA-SH fluorescence; series mostly up to 58.9 µM; activity change, negative = inhibition: at the top concentration
Excerpt: Histone acetyltransferase (HAT) enzymes transfer a […] group from acetyl-coenzyme A to the epsilon-amino group of conserved lysine residues of N-terminal histone tails. Acetylation results in charge neutralization of this positively charged amino acid, decreasing interactions with the […] backbone and making the DNA more accessible for transcription. HATs have been recognized as an emerging drug target for treatment of cancer, diabetes, asthma, chronic obstructive pulmonary disease, cardiac disease, and viral infection. Protein identified with HAT activity include the […] like 2 (GCN5L2, a.ka. Histone acetyltransferase KAT2A) which acetylates histone H3 at Lys9, 14, 18, 13, and to lesser extent histones H4 and H2B. This activates transcription of the gene by modulating chromatin structure and installing the acetyllysine recognition mark for bromodomain-containing coactivator proteins.
A quantitative high throughput screen was developed to identify small molecule inhibitors. The assay is based on the principle that it measures formation of reduced CoA with the pro-fluorescent maleimide derivative ThioGlo1 that becomes fluorescent upon reaction with the free thiol of CoA.
A large number of artifacts are expected in this primary screen, compounded by the assay format (fluorescent artifacts) and by the high top concentration tested for each substance. This BioAssay data deposition should be used with caution, and counterscreen and secondary assay validation is essential since very few actives from the primary screen are expected to be true inhibitors of GCN5L2.
[2] Yasgar, et al. Compound Management for Quantitative High-Throughput Screening. JALA. 2008 Apr;13(2):79-89.
[3] Inglese, et al. Quantitative high-throughput screening: a titration-based approach that efficiently identifies biological activities in large chemical libraries. Proc Natl Acad Sci. 1;103(31):11473-8. 2006. PMID: 16864780
NIH Molecular Libraries Probe Production Network [MLPCN]
NIH Chemical Genomics Center [NCGC]
Structural Genomics Consortium (SGC)
To each well of a 1,536w plate, 3ul of GCN5L2 (final concentration 20nM, in 50mM HEPES, 0.1mM EDTA (pH 7.5), 0.01% Tween-20 buffer) are added using a Kalypsys dispenser. Only buffer is added to some wells as a control. A Kalypsys pin-tool transferred 23nl of library compound solution in DMSO to each well, as well as the control inhibit garcinol. . Following a 15 min incubation of enzyme with compounds at room temperature, 1ul mixture of ThioGlo1 (50uM final), H3(1-25) peptide (75uM final), and Acetyl-CoA (70uM final) is added. Plates are read immediately on the ViewLux (PerkinElmer) (Ex340nm/Em540nm) for a 0 min read, incubated for 20 min at room temperature, and read again on the ViewLux with the same settings. The initial read was carried out to identify compounds that are potentially fluorescent.
% is set by controls: 0 for no effect and ±100 for the full control effect; potency is the fitted concentration of half-maximal effect.

Chain of Histone acetyltransferase KAT2A (Homo sapiens) (Q92830 whole entry, looked up): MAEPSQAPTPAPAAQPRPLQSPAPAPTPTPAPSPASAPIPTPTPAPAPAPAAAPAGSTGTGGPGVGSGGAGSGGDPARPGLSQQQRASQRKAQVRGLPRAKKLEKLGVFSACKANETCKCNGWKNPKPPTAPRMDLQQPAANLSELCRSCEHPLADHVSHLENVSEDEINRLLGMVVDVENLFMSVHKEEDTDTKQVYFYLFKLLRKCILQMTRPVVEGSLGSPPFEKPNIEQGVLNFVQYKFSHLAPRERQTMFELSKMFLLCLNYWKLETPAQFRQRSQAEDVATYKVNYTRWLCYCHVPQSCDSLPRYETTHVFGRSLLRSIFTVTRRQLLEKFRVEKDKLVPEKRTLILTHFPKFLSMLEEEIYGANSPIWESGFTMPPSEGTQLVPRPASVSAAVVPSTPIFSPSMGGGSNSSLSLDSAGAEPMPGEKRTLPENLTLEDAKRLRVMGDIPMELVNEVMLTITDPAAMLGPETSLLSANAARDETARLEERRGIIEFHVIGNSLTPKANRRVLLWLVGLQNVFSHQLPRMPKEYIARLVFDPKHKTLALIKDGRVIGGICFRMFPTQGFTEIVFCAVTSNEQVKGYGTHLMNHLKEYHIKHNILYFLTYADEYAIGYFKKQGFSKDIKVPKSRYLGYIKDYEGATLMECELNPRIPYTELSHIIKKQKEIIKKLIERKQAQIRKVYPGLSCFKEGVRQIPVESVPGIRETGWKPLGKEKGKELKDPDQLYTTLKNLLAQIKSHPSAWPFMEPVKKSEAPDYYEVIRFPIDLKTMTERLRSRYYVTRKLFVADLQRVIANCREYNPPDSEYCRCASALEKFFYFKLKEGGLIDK

| SMILES | Potency | activity change, negative = inhibition |
| --- | --- | --- |
| Nc1ccc(-c2ccc(N)c(N)c2)cc1N |  | -7.25% (inactive) |
| C[C@@H]1C[C@H]2CC[C@H](O2)[C@H](C)C(=O)O[C@@H](C)C[C@@H]2CC[C@@H](O2)[C@@H](C)C(=O)O[C@H](C)C[C@H]2CC[C@H](O2)[C@H](C)C(=O)O[C@@H](C)C[C@@H]2CC[C@@H](O2)[C@@H](C)C(=O)O1 |  | 41.3% (inactive) |
| CC(C)C(N)C(=O)OCCOCn1cnc2c(=O)[nH]c(N)nc21 (stereo not given) |  | -17% (inactive) |
| C[C@H]1C/C=C/[C@@H]2[C@@H]3O[C@]3(C)[C@@H](C)[C@H]3[C@H](Cc4ccccc4)NC(=O)[C@]32OC(=O)O/C=C/[C@](C)(O)C1=O |  | 3.33% (inactive) |
| CCCN(C/C=C/I)C1CCc2ccc(O)cc2C1 (stereo not given) |  | -0.627% (inactive) |
| CCCCCCCCCCCCCC(=O)O[C@@H]1[C@@H](C)[C@@]2(O)[C@@H](C=C(CO)C[C@]3(O)C(=O)C(C)=C[C@@H]23)[C@@H]2C(C)(C)[C@]12OC(C)=O |  | 2.06% (inactive) |
| COC([CH2][Hg])CNC(=O)c1ccccc1OCC(=O)O (stereo not given) | 0.891 µM (active) |  |
| CCCCC/C=C\C/C=C\C/C=C\C/C=C\CCCCCC(=O)NCCO | inactive |  |
| CO[C@@H]1C[C@@H](C[C@H]2CC[C@H](C)[C@@H]([C@@H](C)C(=O)O)O2)O[C@]2(O[C@](C)([C@H]3CC[C@@](C)(C4OC([C@H]5O[C@@](O)(CO)[C@H](C)C[C@@H]5C)C[C@@H]4C)O3)C[C@H]2C)[C@@H]1C (stereo not given in full) |  | -5.57% (inactive) |
| c1ccc(N2CC[C@@]3(CCCNC3)C2)nc1 |  | 7.24% (inactive) |
| COC(=O)N1C(c2ccccc2)C1c1ccccc1 (stereo not given) |  | 0.274% (inactive) |
| N#CC(C#N)=Cc1cc(O)c(O)c([N+](=O)[O-])c1 | inactive |  |
| C=CCN1CCC2(C)c3cc(O)ccc3CC1[C@@H]2C (stereo not given in full) |  | -21.9% (inactive) |
| CC(=O)c1c(O)c(C)c(O)c(Cc2c(O)c3c(c(C(=O)/C=C/c4ccccc4)c2O)OC(C)(C)C=C3)c1O | inactive and 11.2 µM (active) |  |
| O=C1CCc2cccc3c2N1CC3 |  | 7.32% (inactive) |
| COc1ccc2c3c1OC1CC(O)C=C[C@@]31CCN(C)C2 (stereo not given in full) |  | -3.98% (inactive) |
| CCOc1ccc(S(=O)(=O)NCc2ccc3c(c2)OCO3)cc1C |  | -4.01% (inactive) |
| COc1ccc2[nH]cc(CCNCc3ccc(Br)cc3)c2c1 |  | 1.22% (inactive) |
| CN1CCCC(=C(c2cccs2)c2cccs2)C1 |  | -2.25% (inactive) |
| COc1ccc(N2C(=O)/C(=C/c3ccco3)C(=O)NC2=S)cc1 | 17.8 µM (active) |  |
| CCCCCCCCCCCCN=C(N)N |  | 0.337% (inactive) |
| CC(C)(c1ccc(OC[C@@H]2CO2)cc1)c1ccc(OC[C@H]2CO2)cc1 |  | -15.6% (inactive) |
| Cc1cccc2c3c(ccc12)C1=C(C(=O)C3=O)C(C)CO1 (stereo not given) | 31.6 µM (active) |  |

| SMILES | Potency | activity change, negative = inhibition |
| --- | --- | --- |
| CC(=O)c1c(O)c(C)c(O)c(Cc2c(O)c3c(c(C(=O)/C=C\c4ccccc4)c2O)OC(C)(C)C=C3)c1O | 35.5 µM (active) |  |
| N#Cc1c(Cl)c(Cl)c(Cl)c(C#N)c1Cl |  | -13.8% (inactive) |
| COc1ccccc1-c1[se]c2ccccc2c1I |  | -12.9% (inactive) |
| CN(C)[C@@H]1C(=O)C(C(N)=O)=C(O)[C@@]2(O)C(=O)C3=C(O)c4c(O)cccc4[C@@](C)(O)C3CC12 (stereo not given in full) |  | 3.36% (inactive) |
| C[C@]12O[C@H](C[C@@]1(O)C(=O)O)n1c3ccccc3c3c4c(c5c6ccccc6n2c5c31)CNC4=O |  | 37.3% (inactive) |
| Cc1cccc2c(CCN)c[nH]c12 |  | -2.68% (inactive) |
| CCN(CC)c1nc(C)cc(OP(=S)(OC)OC)n1 |  | -9.1% (inactive) |
| COc1ccc2c3c1O[C@H]1C[C@@H](O)C=C[C@@]31CCN(C)C2 | inactive |  |
| CC(C)(O)c1[se]c2ccccc2c1I |  | -12% [at 88.6 µM] (inactive) |
| CN[C@@H]1C[C@H]2O[C@@](C)([C@@H]1OC)n1c3ccccc3c3c4c(c5c6ccccc6n2c5c31)C(=O)NC4 |  | 4.47% [at 12.7 µM] (inactive) |
| NCCc1c[nH]c2ccc(O)cc12 | inactive and 11.2 µM (active) |  |
| N#Cc1cc(Br)c(O)c(Br)c1 |  | -21.5% (inactive) |
| CCC(C)C(=O)O[C@@H]1C[C@@]2(C)C(c3ccoc3)OC(=O)CC23OC2(C)O[C@@]14[C@@]1(C)C(CC(=O)OC)C5(C)CC1(O)C(O)(C5OC(=O)C1(C)OC1C)C(OC(C)=O)[C@@]34O2 (stereo not given in full) |  | -8.65% (inactive) |
| C[C@]12CC[C@@H]3c4ccc(O)cc4C[C@@H](CCCCCCCCCS(=O)CCCC(F)(F)C(F)(F)F)C3[C@@H]1CC[C@@H]2O (stereo not given in full) |  | 34.1% (inactive) |
| CC(C)=CCC[C@]1(C)[C@@H](CC=C(C)C)C[C@@]2(CC=C(C)C)C(=O)[C@]1(C(=O)C(C)C)C(=O)C(CC=C(C)C)=C2O | 28.2 µM (active) |  |
| CC[C@@H]1CN2CC[C@@H]1C[C@H]2[C@H](O)c1ccnc2ccc(OC)cc12 |  | -9.14% (inactive) |
| CN(C)C[C@H]1CCCC[C@]1(O)c1cccc(O)c1 |  | -5.12% (inactive) |
| CC(=O)[O][Sn]([c]1ccccc1)([c]1ccccc1)[c]1ccccc1 | 4.47 µM (active) |  |
| CC(C)(Cc1c[nH]c2ccc(Cl)cc12)NCCOc1ccccc1OCC1CC1 | inactive |  |
| CNCC[C@H](Oc1ccc(C(F)(F)F)cc1)c1ccccc1 | inactive and 8.91 µM (active) |  |
| CC(=O)Oc1ccccc1C(=O)Nc1ncc([N+](=O)[O-])s1 |  | -3.77% (inactive) |
| CCCCC/C=C\C/C=C\C/C=C\C=C\[C@H](CCCC(=O)O)OO |  | 9.21% (inactive) |
